Only some compounds are listed: those with a hit (about 6.4% of all), similar ones and a draw of the others.
RORg inh: qHTS for inhibitors of ROR gamma transcriptional activity; Nuclear receptor ROR-gamma (Mus musculus), P51450; Potency, µM (doses to about 53.6 µM), most hits filed as inhibitors; 310,000 compounds, 5.4% hits; AID 2551, 2010; Drosophila S2 Gal4-RORgamma UAS-luciferase reporter, 20 h; note: nearly all actives have a fitted effect of over 60% in size
Target sequence (P51450 whole entry, looked up, the tested form may be a part): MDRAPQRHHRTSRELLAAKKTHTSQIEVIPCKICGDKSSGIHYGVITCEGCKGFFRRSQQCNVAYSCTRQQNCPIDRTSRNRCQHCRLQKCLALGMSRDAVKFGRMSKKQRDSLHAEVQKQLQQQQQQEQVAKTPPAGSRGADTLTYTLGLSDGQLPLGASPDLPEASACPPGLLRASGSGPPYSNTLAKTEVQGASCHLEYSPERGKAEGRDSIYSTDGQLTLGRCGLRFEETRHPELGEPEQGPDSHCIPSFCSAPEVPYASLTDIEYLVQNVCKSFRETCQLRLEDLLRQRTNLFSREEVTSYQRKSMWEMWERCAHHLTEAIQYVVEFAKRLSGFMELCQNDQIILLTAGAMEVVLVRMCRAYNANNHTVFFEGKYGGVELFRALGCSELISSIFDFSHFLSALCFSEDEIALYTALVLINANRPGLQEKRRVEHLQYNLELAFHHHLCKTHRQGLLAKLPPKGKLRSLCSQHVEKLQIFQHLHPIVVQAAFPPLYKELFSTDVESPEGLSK
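Schneider cells (Drosophila), stable Gal4 DBD–ROR gamma + UAS-luc; 1 hr cmpd preincubation; Cu2+ induction 700 uM final; 20 hr ambient; luminescence.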
Gal4-VP16 FLuc: VP16 counterscreen qHTS for inhibitors of ROR gamma transcriptional activity; Drosophila S2 Gal4-VP16 UAS-luciferase, luminescence, 20 h; Potency, µM (top dose mostly 53.6 µM), hits mostly inhibitors; 310,000 compounds, 3.5% hits; AID 2546, 2010;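 note: Gal4-VP16 expression switched on by copper sulfate through the metallothionein promoter; nearly all actives have a fitted effect of over 50% in size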
KinaseGlo FLuc: Counterscreen for Luciferase (Kinase-Glo TM) Inhibition; Luciferin 4-monooxygenase (Photuris pensylvanica), Q27757; Kinase-Glo luciferase, ATP luminescence, 8 min; Potency, µM (series often up to 38.3 µM), usual class: inhibitors; 200,000 compounds, 0.28% hits; AID 1379, 2008; note: nearly all actives have a fitted effect of over 60% in size
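Substrate mix (final 50 mM imidazole pH 7.2, 50 mM KCl, 7 mM MgCl2, 10 uM ATP, 0.01% Tween 20, 0.05% BSA) plus pin-tool compound, then Kinase-Glo detection mix; 8 min ambient, luminescence read.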
Large screens that a line does not name were inactive; ! = not active in a repeat. Calls come from the whole dose curve; as a rule, active = well fitted curve in the direction sought with a large enough effect; inconclusive = small, poorly fitted or top-dose-only effect, or another doubt; inactive = no such curve, though single readings can be large; an effect the other way counts as inactive or inconclusive.

COc1ccc2oc(=Nc3ccc(C(=O)O)cc3)c(C(=O)NCc3ccco3)cc2c1	none
COc1ncc2nc(C)c(=O)n(-c3ccccc3)c2n1	none (no result: KinaseGlo FLuc)
O=C(Nc1ncc(Cc2ccccc2)s1)c1cccs1	Gal4-VP16 FLuc inconclusive
CC(C)(C)n1nc2c(c1NC(=O)c1cc3ccccc3o1)CS(=O)(=O)C2	none
Nc1c(S(=O)(=O)c2ccccc2)c2nc3ccccc3nc2n1/N=C/c1ccco1	none
O=C(CC1S/C(=N/N=C/c2cccs2)NC1=O)Nc1ccc(Cl)cc1 (configuration not stated)	RORg inh inconclusive, Gal4-VP16 FLuc inconclusive
O=C(N/N=C/c1cn(-c2ccccc2)nc1-c1ccc(F)cc1)c1ccc(Br)o1	RORg inh 1.8µM, Gal4-VP16 FLuc 2.5µM
Oc1ccc(Nc2nc(-c3ccc(O)cc3)cs2)cc1	none
CN(c1ccccc1)S(=O)(=O)c1ccc(C(=O)NCC2CCCO2)cc1 (configuration not stated)	none
CNC(=S)N1CCN(C(c2ccccc2)c2ccccc2)CC1	none
O=C(N/N=C/c1ccccc1O)NC12CC3CC(CC(C3)C1)C2	RORg inh inconclusive, Gal4-VP16 FLuc 16µM (no result: KinaseGlo FLuc)
O=C(N/N=C/C=C\c1ccco1)c1cccnc1	RORg inh 12.6µM, Gal4-VP16 FLuc inconclusive
CN(CCn1ccnc1)Cc1cn(-c2ccccc2)nc1-c1ccc2c(c1)OCO2	none
COc1cccc(-c2nnc(NC(=O)C(C)C)o2)c1	RORg inh inconclusive, Gal4-VP16 FLuc 16µM
CCc1ccccc1N/N=C(/C)c1c(O)cc(C)oc1=O	none
O=C1NC(NS(=O)(=O)c2ccccc2)(C(F)(F)F)C(=O)N1CCc1ccccc1 (configuration not stated)	none (no result: KinaseGlo FLuc)
Cc1ccc(C(=O)NC(=S)Nc2ccc(NC(=O)c3cccs3)cc2)cc1[N+](=O)[O-]	RORg inh 6.31µM, Gal4-VP16 FLuc 6.31µM
N#Cc1ccc(NC(=O)Cn2cnc(S(=O)(=O)N3CCc4ccccc43)c2)cc1	none (no result: KinaseGlo FLuc)
O=C(CNC(=O)c1ccc(F)cc1)N/N=C/c1cc(Br)ccc1OC(=O)/C=C/c1ccco1	RORg inh 5µM, Gal4-VP16 FLuc inconclusive (no result: KinaseGlo FLuc)
CCC(C)NC(=O)c1cccc(OCc2c(C)noc2C)c1 (configuration not stated)	none
Oc1ccc(C23CC4CC(CC(C4)C2)C3)cc1O	none (no result: KinaseGlo FLuc)
Clc1ccc(-c2cnc3ccccc3n2)cc1	Gal4-VP16 FLuc inconclusive
CCCN(CC1CC1)c1nc(C)nc(Nc2c(Cl)cc(Cl)cc2Cl)c1Cl	RORg inh 3.5µM
S=c1[nH]nc(Cc2c[nH]c3ccccc23)o1	none
CC1CC(C)CN(C(=O)C(NS(=O)(=O)c2ccc(Br)s2)c2ccccc2)C1 (configuration not stated)	none
Cc1ccccc1-n1c(SCC(=O)N2CCOCC2)nc(O)c(Cc2ccccc2)c1=O	none (no result: KinaseGlo FLuc)
CCN(CC)S(=O)(=O)c1ccc(C)c(NC(=O)CNCCN(C(C)C)C(C)C)c1	none
Cc1cc(C)c(C)c(S(=O)(=O)ON2C(=O)c3ccccc3C2=O)c1C	RORg inh inconclusive, Gal4-VP16 FLuc 12.6µM
c1ccc(CNc2nc(-c3ccccn3)nc3ccccc23)cc1	RORg inh 2.5µM, Gal4-VP16 FLuc 3.5µM (no result: KinaseGlo FLuc)
Cc1c(OCC(=O)NCC2CCC(C(=O)NCCCO)CC2)ccc2c(-c3ccccc3)cc(=O)oc12 (configuration not stated)	none (no result: KinaseGlo FLuc)
CC(C)N(C(=O)CSc1nc2ccccc2n1-c1ccccc1)C(C)C	RORg inh 11µM, Gal4-VP16 FLuc inconclusive
CCOC(=O)/C=C/C(=O)Nc1ccc(S(=O)(=O)Nc2nccs2)cc1	none (no result: KinaseGlo FLuc)
COc1ccccc1-c1nnc(NC(=O)c2ccc(S(=O)(=O)N(C)CC3CCCO3)cc2)o1 (configuration not stated)	RORg inh 0.708µM, Gal4-VP16 FLuc 1µM (no result: KinaseGlo FLuc)
COc1ccc(C(=O)NNC(=O)c2cc3cc(OC)ccc3oc2=O)cc1	none (no result: KinaseGlo FLuc)
CC(=O)c1ccc(N2CCN(C(=S)Nc3cc(C)ccc3C)CC2)cc1	RORg inh inconclusive, Gal4-VP16 FLuc inconclusive
S=C(c1cn(Cc2ccccc2)c2ccccc12)N1CCOCC1	RORg inh 11µM (no result: KinaseGlo FLuc)
COc1ccc(-c2csc(Nc3cc(C)ccn3)n2)cc1C	RORg inh inconclusive (no result: KinaseGlo FLuc)
Cc1cccc(CSCCNC(=S)Nc2ccccc2)c1	RORg inh 5.6µM, Gal4-VP16 FLuc 5.6µM
COc1ccccc1NC(=O)N1CCC(c2nc3ccccc3o2)CC1	none
CCc1ccccc1NC(=O)C1COc2ccccc2O1 (configuration not stated)	none (no result: KinaseGlo FLuc)
COc1ccc(SCC(Cc2ccccc2)N2CCN(CCc3ccccc3)CCC2=O)cc1 (configuration not stated)	RORg inh inconclusive (no result: KinaseGlo FLuc)
CC(=O)N1CCN(c2ccc(NC(=O)c3cccc([N+](=O)[O-])c3)cc2)CC1	RORg inh inconclusive (no result: KinaseGlo FLuc)
CCOC(=O)CC1CCCCN1Cc1cn[nH]c1-c1ccc(F)cc1F (configuration not stated)	none
COc1ccc(CNC(=O)Cn2nc([N+](=O)[O-])cc2C)cc1	none (no result: KinaseGlo FLuc)
O=C(NCc1ccco1)c1cc(-c2ccccc2)nc2ccccc12	none
Cn1c(C(=O)N2CCOCC2)cc2c(=O)n3ccccc3nc21	none (no result: KinaseGlo FLuc)
COc1cccc(C2NC(C(=O)O)CCC2C)c1 (configuration not stated)	none (no result: KinaseGlo FLuc)
Cc1ccc2nccc(C(=O)N3CCCC(Nc4ccc(C)c(C)c4)C3)c2c1 (configuration not stated)	none (no result: KinaseGlo FLuc)
COc1ccc(/C=C2/SC(=S)N(CCC(=O)O)C2=O)cc1	RORg inh 5µM, Gal4-VP16 FLuc inconclusive
CCN(Cc1ccccc1)S(=O)(=O)c1ccc(C(=O)N2CCN(c3nc4ccccc4s3)CC2)cc1	RORg inh inconclusive, Gal4-VP16 FLuc 22µM
Cc1csc(Nc2cccc3ccccc23)n1	RORg inh inconclusive
COc1ccccc1N1C(=O)CC(Sc2n[nH]c(-c3cccc(C)c3)n2)C1=O (configuration not stated)	RORg inh 2.82µM, Gal4-VP16 FLuc 5.01µM
CCN(Cc1cc(=O)n2ccsc2n1)Cc1nc2ccccc2c(=O)[nH]1	RORg inh 2.2µM, Gal4-VP16 FLuc 10µM
Cn1ncc(Br)c1NC(=O)Nc1ccccc1	none (no result: KinaseGlo FLuc)
CC1CC(C)CN(C(=S)Nc2ccc(SC(F)F)cc2)C1 (configuration not stated)	RORg inh 5.01µM, Gal4-VP16 FLuc 11.2µM
COc1ccc(/C=N/N=C2/NC(=O)C(c3ccccc3)S2)c(OC)c1 (configuration not stated)	RORg inh 14.1µM
CC(=O)c1nnn(-c2cccc([N+](=O)[O-])c2)c1C	RORg inh inconclusive
COC(=O)c1[nH]c2ccc(C)cc2c1NC(=O)CN1CCN(c2ccc(F)cc2)CC1	Gal4-VP16 FLuc 13µM
N=c1n(CCN2CCOCC2)c2ccccc2n1CC(=O)c1cccc([N+](=O)[O-])c1	none (no result: KinaseGlo FLuc)
O=C(NNC1=Nc2cc([N+](=O)[O-])ccc2OC1)c1ccccc1Cl	RORg inh 1µM (no result: KinaseGlo FLuc)
O=C(N/N=C\c1cc(Cl)ccc1O)c1ccc(S(=O)(=O)N2CCCCC2)cc1	RORg inh 5µM, Gal4-VP16 FLuc 3.5µM
Cc1c(NC(=O)C(C)OC(=O)CCC2CCCC2)c(=O)n(-c2ccccc2)n1C (configuration not stated)	none
Cc1ccc(C(=O)NCC(=O)Nc2ccccc2C(F)(F)F)cc1	none
COc1ccc(N2CCN(CCNC(=O)Nc3ccc([N+](=O)[O-])cc3OC)CC2)cc1	none (no result: KinaseGlo FLuc)
O=C(CNC(=O)C12CC3CC(CC(C3)C1)C2)N1CCN(S(=O)(=O)/C=C/c2ccccc2)CC1	none (no result: KinaseGlo FLuc)

Bioassay records deposited in PubChem by National Center for Advancing Translational Sciences (NCATS).
